Structures are written as SMILES. “And” between values parts separate entries of the source, which are not always exact repeats. Equal entries are not always repeated. Records with an inconclusive call do not appear. A call without a number means that no potency is given here. The source made the active and inactive calls. Calls follow the shape of the dose curve; as a rule, active = well fitted curve in the direction sought with a large enough effect in the repeat runs; inconclusive = weak or mixed curves; inactive = no such curve, though single readings can be large; an effect the other way counts as inactive or inconclusive.
Potency is read from the fitted curve at half-maximal effect.

A short description of one test: A CellTox Green Cytotoxicity Assay to monitor cytotoxicity in HEK293 cells - 8 hour (AID 1224884). Also: nearly all actives have a fitted effect of over 35% in size. The note with it: CellTox Green fluorescence; series mostly up to 76.8 µM. The procedure, abridged:
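Fluorescence from a DNA-binding dye excluded by viable cells was measured repeatedly in the same HEK293 wells (600 cells/well) during continuous compound exposure at 37 C. Each assay gives one read point: 0, 8, 16, 24, 32 or 40 h.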
As for `O=[N+]([O-])c1ccccc1Nc1ccccc1`, the Potency entry is “inactive”.

As to `CC(C)(C)c1ccc(C(=O)O)cc1`, the Potency entry was “inactive”.

As to `CCCCCCCC(=O)[O-].CCCCCCCC(=O)[O-].[Zn+2]`, the Potency result is “inactive”.

Take `CCCCCCCCCCC=O`: the Potency entry was “inactive”.

Regarding `CC(C)c1ccc2c(c1)CC[C@H]1[C@](C)(CN)CCC[C@]21C`, the Potency is 38.9 µM (active).

As to `NC(=NCCCCCCN=C(N)/N=C(\N)Nc1ccc(Cl)cc1)/N=C(\N)Nc1ccc(Cl)cc1`, the Potency was 35.3 µM (active) and 54.6 µM (active).

Regarding `COc1cccc(N)c1`, the Potency result is “inactive”.

On to `CCCCCCCC/C=C/CCCCCCCC1=NCCN1CCO`, for which the Potency is 49 µM (active).

Turning to `Cc1cc(O)c2ccccc2c1O`, the Potency is 9.52 µM (active).

`O=C1C=CC(=O)N1c1ccc(Cc2ccc(N3C(=O)C=CC3=O)cc2)cc1`: the Potency is 54.9 µM (active).

`CCCCCCCC/C=C\CCCCCCCCOCCO`: the Potency entry was “inactive”.

On to `Cc1cc(O)c(C(C)(C)C)cc1Sc1cc(C(C)(C)C)c(O)cc1C`, for which the Potency result is “inactive”.

For `NNC(=O)c1cccc(C(=O)NN)c1`, the Potency result was “inactive”.

As for `CCCCCCCCNC(C)C(O)c1ccc(SC(C)C)cc1` (stereo not drawn), the Potency was 21.3 µM (active).

For `C=CC(=O)OCC(CO)(COCC(COC(=O)C=C)(COC(=O)C=C)COC(=O)C=C)COC(=O)C=C`, the Potency entry was “inactive”.

For `COc1ccc(C(=O)/C(Br)=C\C(=O)O)cc1`, the Potency entry was “inactive”.

Turning to `CN(C)CCCOC1(Cc2ccccc2)CCCCCC1`, the Potency result is “inactive”.

For the compound `Oc1c(Cl)cc(Cl)c2cccnc12`, the Potency result was “inactive”.

Turning to `OCCN1CCN(CC/C=C2/c3ccccc3Sc3ccc(C(F)(F)F)cc32)CC1`, the Potency is 23.9 µM (active).

`Nc1ccc2cc(S(=O)(=O)O)cc(O)c2c1N=Nc1ccccc1C(F)(F)F`: the Potency entry is “inactive”.

As to `Clc1ccccc1C(c1ccccc1)(c1ccccc1)n1ccnc1`, the Potency entry is “inactive”.

A further test in a line: qHTS RealTime-Glo MT Cell Viability Assay in HepG2 cells - 16 hour (AID 1224885). Also: nearly all actives have a fitted effect of over 50% in size. Conditions: RealTime-Glo luminescence; series mostly up to 76.8 µM. An outline of the steps: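 HepG2 cells were seeded at 600 cells/well together with NanoLuc luciferase and a cell-permeant prosubstrate, preincubated 5 h at 37 C/5% CO2, then pin-dosed with compounds in DMSO. Nonlytic luminescence from viable cells was read at each time point.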
Background: Quantitative high-throughput screening tests each substance at several concentrations.
As for `C[C@@H](NCCCc1cccc(C(F)(F)F)c1)c1cccc2ccccc12`, the Potency is 21.3 µM (active).

Regarding `CC(C)(C)C(=O)OCOC(=O)[C@@H]1N2C(=O)[C@@H](NC(=O)[C@H](N)c3ccccc3)[C@H]2SC1(C)C`, the Potency result was “inactive”.

For the compound `O=[N+]([O-])c1ccccc1Nc1ccccc1`, the Potency result is “inactive”.

As for `CC(C)(C)c1ccc(C(=O)O)cc1`, the Potency entry is “inactive”.

In the case of `CCCCCCCC(=O)[O-].CCCCCCCC(=O)[O-].[Zn+2]`, the Potency result is “inactive”.

For `CCCCCCCCCCC=O`, the Potency entry is “inactive”.

Take `CCCCCCCC[P+](CCCCCCCC)(CCCCCCCC)CCCCCCCC`: the Potency is 17.3 µM (active).

`C[C@H](CCC(=O)O)[C@H]1CC[C@H]2[C@@H]3CC[C@@H]4C[C@H](O)CC[C@]4(C)[C@H]3CC[C@]12C`: the Potency entry was “inactive”.

With `CC(C)c1ccc2c(c1)CC[C@H]1[C@](C)(CN)CCC[C@]21C`, the Potency is 17.4 µM (active).

Regarding `O=C(O)c1ccc(Cl)c(Cl)c1`, the Potency entry is “inactive”.

Regarding `NC(=NCCCCCCN=C(N)/N=C(\N)Nc1ccc(Cl)cc1)/N=C(\N)Nc1ccc(Cl)cc1`, the Potency is 43.4 µM (active) and 31.5 µM (active) and 24.4 µM (active).

Take `COc1cccc(N)c1`: the Potency entry was “inactive”.

With `CCCCCCCC/C=C/CCCCCCCC1=NCCN1CCO`, the Potency was 24.5 µM (active).

As for `Cc1cc(O)c2ccccc2c1O`, the Potency is 13.4 µM (active).

`O=C1C=CC(=O)N1c1ccc(Cc2ccc(N3C(=O)C=CC3=O)cc2)cc1`: the Potency was 12.3 µM (active).

On to `O=C1C=CC(=O)N1`, for which the Potency is 25.2 µM (active).

On to `Cc1cc(O)c(C(C)(C)C)cc1Sc1cc(C(C)(C)C)c(O)cc1C`, for which the Potency is 48.9 µM (active).

For `NNC(=O)c1cccc(C(=O)NN)c1`, the Potency entry was “inactive”.

`CCCCCCCCNC(C)C(O)c1ccc(SC(C)C)cc1` (stereo not drawn): the Potency is 15.1 µM (active).

In the case of `C=CC(=O)OCC(CO)(COCC(COC(=O)C=C)(COC(=O)C=C)COC(=O)C=C)COC(=O)C=C`, the Potency is 5.43 µM (active).

Turning to `CC[C@H]1O[C@]2(CC[C@@H]1C)C[C@@H]1C[C@@H](C/C=C(\C)C[C@@H](C)/C=C/C=C3\CO[C@@H]4[C@H](O)C(C)=C[C@@H](C(=O)O1)[C@]34O)O2`, the Potency is 43.3 µM (active).

Regarding `CN(C)[C@@H]1C(=O)C(C(N)=O)=C(O)[C@@]2(O)C(=O)C3=C(O)c4c(O)ccc(Cl)c4[C@@H](O)[C@H]3C[C@@H]12`, the Potency entry is “inactive”.

With `CC(=O)N1CCN(c2ccc(OC[C@H]3CO[C@](Cn4ccnc4)(c4ccc(Cl)cc4Cl)O3)cc2)CC1`, the Potency is 49 µM (active).

Turning to `CN(C)CCCOC1(Cc2ccccc2)CCCCCC1`, the Potency result is “inactive”.

In the case of `Oc1c(Cl)cc(Cl)c2cccnc12`, the Potency result was “inactive”.

As for `O=C(c1ccc(O)cc1O)c1ccc(O)cc1O`, the Potency entry was “inactive”.

Consider `OCCN1CCN(CC/C=C2/c3ccccc3Sc3ccc(C(F)(F)F)cc32)CC1`, for which the Potency is 23.9 µM (active).
